Rows were chosen to be rich in hits. Some 0.86% of all compounds tested hit in one or more screens of this group.
Tb PGK inh = T. brucei PGK inhibition. P07378. PGK/GAPDH coupled, Kinase-Glo luminescence, 60 min. Potency, µM (titrated, usually from 57.5 µM), inactives show top-dose activity change, negative = inhibition, usual class: inhibitors. 0.043% of 380,000 active. AID 602233; also: nearly all actives have a fitted effect of over 60% in size
Target sequence (P07378 whole entry, looked up): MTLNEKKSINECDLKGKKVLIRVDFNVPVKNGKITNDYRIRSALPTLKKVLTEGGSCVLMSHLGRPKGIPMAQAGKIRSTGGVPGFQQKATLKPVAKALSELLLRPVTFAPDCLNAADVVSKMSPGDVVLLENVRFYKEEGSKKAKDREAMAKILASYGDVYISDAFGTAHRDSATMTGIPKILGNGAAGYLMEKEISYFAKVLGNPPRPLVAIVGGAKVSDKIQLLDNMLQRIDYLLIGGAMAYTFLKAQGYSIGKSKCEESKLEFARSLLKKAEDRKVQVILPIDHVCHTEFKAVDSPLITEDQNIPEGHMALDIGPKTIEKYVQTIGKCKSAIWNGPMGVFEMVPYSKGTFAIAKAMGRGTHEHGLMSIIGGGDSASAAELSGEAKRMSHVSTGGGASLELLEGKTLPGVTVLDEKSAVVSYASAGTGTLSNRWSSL
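Recombinant glycosomal PGK reaction used 1,3-bisphosphoglycerate generated in-well by GAPDH (100nM final) in 100mM TEA pH 7.6, 5mM MgCl2, 0.01% Tween-20. After 60 minutes at room temperature, ATP was read by Kinase-Glo Plus luminescence end-point.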
GLS inh = glutaminase GLS (human) inhibition | O94925 | Potency, µM (top dose mostly 45.5 µM), for inactives: at the top dose activity change, negative = inhibition, usual class: inhibitors | 0.21% of 410,000 active | GLS enzymatic activity, qHTS titration
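Human kidney-isoform GLS in 45 mM KH2PO4 pH 8.2, 0.02% Tween-20, with compound, started with 1mM L-Glutamine (added stock). Glutamate oxidase/HRP/Amplex red coupled fluorescence read at start and after 30 min at RT.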
RECQ1 inh-1 = RECQ1 (human) helicase inhibition; RECQ1 DNA unwinding, red fluorescence kinetic read; P46063; Potency, µM (titrated, usually from 57.3 µM), without a hit: at the highest dose activity, negative = inhibition, actives largely listed as inhibitors; AID 2549; 0.54% of 240,000 active;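 also: plate controls were vehicle for no effect and no enzyme for full effect; nearly all actives have a fitted effect of over 30% in size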
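RECQ1T1 50 nM; forked duplex (20 bp + 30-nt ss tails) 200 nM, ATP 2 mM final; pH 8.0, 2 mM MgCl2, 2.5 ug/ml poly(dI-dC); 15 min compound preincubation; discontinuous kinetic read over 2 h at RT.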
APE1 inh-1 = blocks human APE1 abasic DNA cleavage. AID 2517. recombinant APE1, TAMRA/BHQ-2 abasic DNA cleavage fluorescence. P27695. 0.35% of 350,000 active. Potency, µM (doses to about 65.8 µM), for inactives: at the highest dose activity change, negative = inhibition, most hits filed as inhibitors;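 also: plate controls were vehicle for no effect and reference inhibitor for full effect; nearly all actives have a fitted effect of over 55% in size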
Target sequence (P27695 whole entry, looked up): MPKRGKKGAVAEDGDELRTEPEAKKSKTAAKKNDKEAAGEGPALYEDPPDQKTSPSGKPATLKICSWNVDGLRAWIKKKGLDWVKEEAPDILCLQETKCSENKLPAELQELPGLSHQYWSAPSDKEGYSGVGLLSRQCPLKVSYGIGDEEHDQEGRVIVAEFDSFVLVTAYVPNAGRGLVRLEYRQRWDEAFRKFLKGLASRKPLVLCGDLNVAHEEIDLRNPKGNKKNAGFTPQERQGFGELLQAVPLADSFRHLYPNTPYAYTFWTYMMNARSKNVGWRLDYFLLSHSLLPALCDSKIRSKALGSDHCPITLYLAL
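Endonuclease cleavage of a quenched abasic-site DNA duplex (50 nM) by APE1 (0.75 nM) was tracked by TAMRA dequenching. Compounds were preincubated with enzyme 15 min at room temperature; data normalized to buffer-only and DMSO wells plus NSC13755 control.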
FEN1 inh = human FEN1 inhibition; Recombinant FEN1 flap cleavage, fluorescence, 15 min; AID 588795; Potency, µM (top dose mostly 114 µM), for the others: at the top dose activity change, negative = inhibition, usual class: inhibitors; P39748; 0.35% of 390,000 active; also: nearly all actives have a fitted effect of over 65% in size
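Enzyme 10 nM, 15 min RT preincubation with compound; start with substrate 50 nM final; reads at 0 and 15 min; qHTS titration, four-parameter Hill fit.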
BLM inh-1 = Bloom syndrome helicase (human) inhibition; 0.2% of 350,000 active; Potency, µM (highest dose often 56.1 µM), for the others: top-dose activity change, negative = inhibition, actives largely listed as inhibitors; AID 2528; recombinant BLM DNA unwinding, fluorescence dequenching; P54132;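 also: plate controls were vehicle for no effect and no enzyme for full effect; nearly all actives have a fitted effect of over 35% in size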
APE1 dye cs = counter-screen for APE1 inhibitors: DNA dye displacement. shares compounds with APE1 inh-1. DNA fluorescent dye displacement counterscreen, fluorescence. Potency, µM (series often up to 28.5 µM), inactives show at the top dose activity change, negative = inhibition, usual class: inhibitors. 7% of 480 active. AID 2564;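 also: loss of thiazole orange fluorescence as the dye is displaced from duplex DNA; 0% = ThO with dsDNA and no compound and -100% = ThO without dsDNA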
Endo IV inh = counter-screen for APE1 inhibitors: inhibitors of E. coli endonuclease IV. 4% of 560 active. shares compounds with APE1 inh-1. E. coli Endo IV, fluorogenic AP-site DNA cleavage. Potency, µM (series often up to 27.1 µM), inactives show at the top dose activity change, negative = inhibition, hits mostly inhibitors;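 also: plate controls were uninhibited enzyme wells for no effect and no enzyme buffer wells for full effect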
APE1 inh-2 = confirmation of inhibitors of human APE1 endonuclease; shares compounds with APE1 inh-1; purified APE1, fluorogenic abasic-site DNA cleavage; Potency, µM (series often up to 57.1 µM), for the others: at the top dose activity change, negative = inhibition, hits mostly inhibitors; 44% of 750 active; also: nearly all actives have a fitted effect of over 30% in size
APE1 FP = APE1 (human) DNA binding inhibition, fluorescence polarization. shares compounds with APE1 inh-1. APE1 binding to TAMRA-labelled double-stranded DNA, fluorescence polarization displacement. 7% of 480 active. Potency, µM (doses to about 28.5 µM), for inactives: at the highest dose activity, negative = inhibition, hits mostly inhibitors
BLM inh-2 = confirmation of inhibitors of human Bloom syndrome helicase BLM | 40% of 220 active | AID 2585 | Potency, µM, without a hit: max response, negative = inhibition, hits mostly inhibitors | shares compounds with BLM inh-1 | BLM DNA unwinding, fluorescence quenching, biochemical;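 also: strand separation dequenches TAMRA so unwinding raises red fluorescence; series mostly up to about 69 µM; nearly all actives have a fitted effect of over 45% in size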
RECQ1 inh conf = confirmation of human RECQ1 helicase inhibitors. RECQ1 helicase DNA unwinding, fluorescence. shares compounds with RECQ1 inh-1. 28% of 610 active. Potency, µM (series often up to 229 µM), inactives show top-dose activity change, negative = inhibition, most hits filed as inhibitors. AID 2708; also: nearly all actives have a fitted effect of over 45% in size
RECQ1 ADP FP = counter-screen for RECQ1 inhibitors: ADP displacement; shares compounds with RECQ1 inh-1; ADP fluorescence polarization displacement counterscreen; Potency, µM (doses to about 228 µM), without a hit: at the top dose activity change, negative = inhibition, usual class: inhibitors; 27% of 530 active; AID 2711; also: nearly all actives have a fitted effect of over 45% in size
RECQ1 inh-2 = confirmation of human RECQ1 helicase inhibitors; 15% of 1,100 active; shares compounds with RECQ1 inh-1; AID 504841; recombinant RECQ1 DNA unwinding, red fluorescence; Potency, µM (series often up to 119 µM), for the others: top-dose activity, negative = inhibition, most hits filed as inhibitors; also: nearly all actives have a fitted effect of over 50% in size
* = called active by the depositor; i = inactive; ? = inconclusive; . = not tested or not shown; ! = repeats disagree; [ ] = remark or other dose. Calls follow the shape of the dose curve; as a rule, active = well fitted curve in the direction sought with a large enough effect; inconclusive = small, poorly fitted or top-dose-only effect, or another doubt; inactive = no such curve, though single readings can be large; an effect the other way counts as inactive or inconclusive. Unless noted, % is scaled to controls: 0 for no effect and ±100 for the full control effect; potency is read from the fitted curve at half-maximal effect.

SMILES | Tb PGK inh | GLS inh | RECQ1 inh-1 | APE1 inh-1 | FEN1 inh | BLM inh-1 | APE1 dye cs | Endo IV inh | APE1 inh-2 | APE1 FP | RECQ1 inh-2 | others
O=S(=O)(NC1CCCCC1)c1cccc(-c2nnc(-c3ccccc3)o2)c1 | 2% | 14% | i | ? | -10% | -5% | 1% | -6% | -4%[24.4 µM] | -10% | .
O=C1c2cccc3cccc(c23)C(=O)N1CC1CCN(CC(O)COc2ccc3ccccc3c2)CC1 (stereo unspecified) | -10% | -9% | ? | -3% | -8% | -7% | . | . | . | . | .
O=C(OC(C(=O)N1CCOCC1)c1ccccc1)c1c2c(nc3ccccc13)CCCC2 (stereo unspecified) | . | . | . | . | -1% | . | . | . | . | . | .
COc1c(O)cc2c(=O)oc3c(OC)c(O)cc4c(=O)oc1c2c34 | . | . | 3.2µM* | 1.3µM* | . | 14µM* | 6.3µM* | 108% | 0.45µM* | 17% | 0.79µM*
Cc1ccc(S(=O)(=O)N2CCN(c3nc(-n4ccnc4)nc4ccccc34)CC2)cc1 | . | . | . | . | -13% | . | . | . | . | . | .
COC(=O)c1ccccc1NC(=O)c1noc2c1CCC2 | ? | ? | ? | ? | ? | ? | ? | 24% | 11µM* | ? | ?
CCc1ccc(NC(=O)CSc2nc(NS(=O)(=O)c3ccccc3)cc(=O)[nH]2)cc1 | -1% | -15% | 13µM* | 7.9µM* | 6% | 16µM* | 3% | 16% | -10%[24.4 µM] | 0% | . | BLM inh-2=3%
COc1ccc(-n2c(=O)c(-c3cccs3)nc3cnc(N4CCNCC4)nc32)cc1 | . | . | ? | ? | . | -21% | . | . | . | . | -27%
O=C(O)c1cc(O)c2c(c1)[C@H]([C@H]1c3cc(C(=O)O)cc(O)c3C(=O)c3c(O[C@@H]4OC(CO)C(O)C(O)C4O)cccc31)c1cccc(O[C@@H]3OC(CO)C(O)C(O)C3O)c1C2=O (stereo partly specified) | . | -88% | 2µM* | . | . | 3.2µM* | . | -30%[57.1 µM] | 0.71µM* | . | . | RECQ1 inh conf=2.8µM*;RECQ1 ADP FP=7.1µM*
CCc1ccc2oc(C(=O)N(Cc3ccc(N(C)C)cc3)Cc3ccco3)c(C)c2c1 | . | -8% | . | . | -13% | -5% | . | . | . | . | .
COc1cc(O)c2c(c1)oc(=O)c1c3cc(O)c(O)cc3oc21 | . | . | 2.5µM* | 1.8µM* | . | 13µM* | 8.9µM* | 87%[57.1 µM] | 4.5µM* | 1%[57.1 µM] | 2.2µM* | RECQ1 inh conf=14µM*;RECQ1 ADP FP=45µM*
CCCCC1=CC2=C(c3ccco3)C(=O)C(C)(OC(=O)c3ccc(OC)cc3)C(=O)C2=CN1Cc1ccco1 (stereo unspecified) | -7% | 3% | 6.3µM*! | 7.1µM* | -2% | ? | -9% | -3% | ? | -4% | -9%
Cc1ccc(C(=O)Nc2ccc(S(=O)(=O)O)c3cc(S(=O)(=O)O)cc(S(=O)(=O)O)c23)cc1NC(=O)c1cccc(NC(=O)Nc2cccc(C(=O)Nc3cc(C(=O)Nc4ccc(S(=O)(=O)O)c5cc(S(=O)(=O)O)cc(S(=O)(=O)O)c45)ccc3C)c2)c1 | . | 8.9µM* | 20µM* | 22µM* | 1.3µM* | -10% | . | 14µM* | 8.9µM* | . | . | RECQ1 inh conf=2.5µM*;RECQ1 ADP FP=200%
CC1=NN(c2ccc(Cl)c(C(=O)O)c2)C(=O)/C1=C\c1ccc(-c2ccc(C(=O)O)cc2)o1 | -21% | ? | ? | 25µM* | ? | -4% | ? | 10% | 13µM* | 1% | ?
O=C(CSC1CC(=O)N(CC(c2ccccc2)c2ccccc2)C1=O)Nc1ccc(Cl)cc1 (stereo unspecified) | 2% | -1% | ? | ? | -22% | -13% | 48% | ? | ? | 13% | ?
C=C1c2cccc(O)c2C(O)=C2C(=O)[C@@]3(O)C(O)=C(C(N)=O)C(=O)[C@@H](N(C)C)[C@@H]3[C@@H](O)[C@H]12 | . | ? | ? | . | . | -5%[21.4 µM] | -11% | 24% | -5%[24.4 µM] | ? | . | RECQ1 inh conf=?;RECQ1 ADP FP=14µM*
CCOC(=O)c1cc(-c2ccc(OC)cc2)nn1-c1ccccc1C(=O)O | ? | 11µM* | 7.9µM* | 2.5µM* | 17% | -18% | . | . | 40µM* | . | ? | RECQ1 inh conf=?;RECQ1 ADP FP=49%[91.9 µM]
CN(C)c1ccc(/C=C2\C=Cc3ccccc32)cc1[N+](=O)[O-] | . | . | . | . | -15% | . | . | . | . | . | .
CCCc1cnc2c(c1SCC(=O)Nc1ccc([N+](=O)[O-])cc1)c(=O)n(C)c(=O)n2C | i | -15% | . | . | 0% | -2% | . | . | . | . | .
COc1cccc2c1NC(C(=O)O)C1CC=CC21 (stereo unspecified) | ? | 2.8µM* | 8.9µM* | 11µM* | 25µM* | 16µM* | ? | -11% | 16µM* | -48% | ?
CC1(OC(=O)c2cccs2)C(=O)C=C2C=C3CCCN3C=C2C1=O (stereo unspecified) | ? | 16µM* | 25µM* | 8.9µM* | ? | 22µM* | 0% | 17% | ? | -8% | ? | RECQ1 inh conf=35µM*;RECQ1 ADP FP=35µM*
Cc1nc2ccc3nc(NC(=O)c4ccc5c(c4)OCCO5)sc3c2s1 | -1% | 1% | -3% | -3% | -21% | -9% | . | . | ? | . | . | BLM inh-2=?
CCN(CC)CCCC(C)Nc1c2ccc(Cl)cc2nc2ccc(OC)cc12 (stereo unspecified) | . | . | ? | 28µM* | 11µM* | -6% | . | 7.9µM* | 16µM* | . | . | RECQ1 inh conf=32µM*;RECQ1 ADP FP=6.3µM*
NC1C(N)C(N)C1N (stereo unspecified) | . | . | . | . | -15% | . | . | . | . | . | .
Oc1cccc(-c2sc3ccccc3c2-c2ccc(OCCN3CCCCC3)cc2)c1 | . | 28% | . | . | . | . | . | . | . | . | .
COC1=C/C(=C/c2c(N)n3nc(CC(=O)N4CCCC4)sc3nc2=O)C=CC1=O | -8% | 0% | . | 60% | -19% | 0% | . | . | . | . | .
